Holding throughout (test): NCI-60 one-dose screen, 48 h (100 = growth as untreated, 0 = no growth, -100 = all killed)
What all share (conditions): 10 µM unless noted

Test [1] concerns DU-145 prostate.
Test [2] deals with K-562 leukemia.
Test [3] concerns MALME-3M melanoma.
Test [4] relates to MDA-MB-231 breast.
Test [5] deals with RXF 393 renal.
Test [6] relates to SF-268 CNS.
The test system of test [7] is SF-295 CNS.
Test [8] has as its system SF-539 CNS.
The test system of test [9] is UACC-257 melanoma.
The subject of test [10] is M14 melanoma.
In test [11] the test system is HCT-15 colon.
The test system of test [12] is HT29 colon.
Test [13] concerns SNB-75 CNS.
The test system of test [14] is SNB-19 CNS.
Test [15] relates to U251 CNS.
The subject of test [16] is PC-3 prostate.
For test [17], the system named is SK-MEL-5 melanoma.
The test system of test [18] is UACC-62 melanoma.
The subject of test [19] is LOX IMVI melanoma.
The test system of test [20] is SK-MEL-28 melanoma.

Molecules are shown by their SMILES. The panel holds about 83,000 compounds, 20% with a hit somewhere; the sample as a whole holds those more often.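 Percent growth is the endpoint: 0 to 100 indicates growth inhibition (40 means 60% inhibition), 0 means no net growth, and negative values indicate cell death.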 Values without a mark were called inactive. Calls of active or inactive are those of the source. The calls were made as follows: active = growth percent below 10; inactive = the rest.

Turning to `COc1ccc(-c2cc(C(=O)OCc3ccc(Br)cc3)nn2-c2ccc(S(C)(=O)=O)cc2)cc1OC`, the growth in [1] was 86.4%; in test [2], 79.9%; in [3], 106%; in test [4], 70.5%; in [5] it was 62%; in test [6], 66.5%. The growth in [7] was 81.4%; in test [8] it was 72.4%; in test [9] it was 106%; in test [10], 114%; in test [11] it was 73.3%; in [12] it was 87.3%. Also, the growth in test [13] was 60.5%; in test [14] it was 84.6%; in test [15] it was 86.1%; in [16], 72.1%; in [17] it was 77.5%; in test [18] it was 72.6%. The figures for the growth in test [19] and in [20] were 75.3% and 102%, respectively.

For the compound `Cn1cc(-c2cc3nc(-c4cn(C)c5ncccc45)cc(N)n3n2)c2cc(F)ccc21`, the growth was 21.8% in test [1]; 20.7% in test [2]; 62% in test [3]; 3.66% (active) in test [4]; -14.4% (active) in test [5]; 52.3% in [6]. The growth in test [7] was 28.3%; in [8], 12.8%; in test [9], 72.7%; in test [10], 71.2%; in test [11], 69%; in test [12], 6.68% (active). Moreover, the growth in test [13] was 52.9%; in test [14], 8.57% (active); in [15] it was -41.8% (active); in test [16], 32.5%; in [17], 78.2%; in test [18], 80.3%. The values for the growth in test [19] and in test [20] were 44.4% and 92.8%, respectively.

Turning to `CN1CCN(C(=O)Oc2cc3c(c4ccccc24)[C@H](CCl)CN3C(=O)c2cc3cc(OCCCN4CCC4)ccc3[nH]2)[C@H]2CSSC[C@H]21`, the growth is -3.53% (active) in [1]; 3.04% (active) in test [2]; -64.8% (active) in test [3]; -14.8% (active) in [4]; -78.8% (active) in test [5]; -9.36% (active) in [6]. The growth in test [7] was -6.36% (active); in test [8] it was -75.2% (active); in [9] it was -15.6% (active); in test [10], -75.2% (active); in test [11], -1.96% (active); in test [12] it was -1.25% (active). For the same compound, the growth in test [13] was -77.2% (active); in test [14], -15% (active); in [15] it was 6.86% (active); in test [16], -8.67% (active); in [17] it was -21.2% (active); in test [18], -81.9% (active). The growth was -23.9% (active) in test [19] and -51.1% (active) in test [20].

For the compound `COc1ccc(/C=C/C(=O)c2ccc(S(=O)(=O)NCCNc3nc(N(C)C)nc(N4CCOCC4)n3)cc2)cc1`, the growth in test [1] was 103%; in [2] it was 35.9%; in test [3] it was 97.5%; in test [4], 88.4%; in test [5] it was 92.1%; in [6] it was 84.1%. Also, the growth in [7] was 92.5%; in [8], 83.7%; in test [9], 96.5%; in [10] it was 92.1%; in [11], 59.3%; in [12], 81.1%. Also, the growth was 61.8% in test [13]; 81.2% in test [14]; 77.4% in test [15]; 77.4% in test [16]; 94.6% in [17]; 76.9% in test [18]. Further, the growth in test [19] is 79.7%; in test [20] it was 95.1%.

Take `O=C(c1ccc(Cl)cc1)C1[C@H](c2ccccc2Cl)[C@@H](c2ccccc2)NC12C(=O)Nc1ccccc12` (stereo not given in full): the growth was -12.8% (active) in test [1]; -36.6% (active) in [2]; -34.8% (active) in test [3]; -64.8% (active) in [4]; -80.8% (active) in test [5]; 2.93% (active) in test [6]. The growth is -72.3% (active) in test [7]; -89.7% (active) in test [8]; 1.79% (active) in [9]; -75.7% (active) in [10]; -25.8% (active) in test [11]; -71.7% (active) in [12]. Besides, the growth in test [13] is -4.03% (active); in [14] it was 7.09% (active); in [15] it was -26.4% (active); in [16] it was -3.66% (active); in [17], -97.1% (active); in test [18], -73.3% (active). The growth is -97.9% (active) in test [19] and -57.3% (active) in test [20].

For the compound `CCCCCCCCc1ccc(C(=O)Nc2ccc(C)c(OP(=O)(O)O)c2)cc1`, the growth is 101% in test [1]; 87% in test [2]; 102% in [3]; 97.3% in test [4]; 113% in [5]; 83.1% in test [6]. The growth in test [7] is 91.2%; in test [8], 93.4%; in test [9] it was 102%; in test [10], 106%; in [11], 95.5%; in [12], 106%. The growth was 89.8% in test [13]; 91% in test [14]; 92% in test [15]; 91.3% in [16]; 103% in test [17]; 90.6% in test [18]. In addition, the growth in [19] was 92.9%; in test [20] it was 116%.

Turning to `Fc1cccc(CNc2nc(SCCN3CCOCC3)nc3c2cnn3CC(Cl)c2ccc(Br)cc2)c1` (stereo not given), the growth is 49.9% in test [1]; -4.59% (active) in test [2]; -19.6% (active) in test [3]; 6.57% (active) in test [4]; 29.5% in [5]; 35% in test [6]. Also, the growth in test [7] is -10.5% (active); in test [8], 10.8%; in test [9], 20.1%; in test [10] it was 28%; in test [11], -64.7% (active); in [12], -49.9% (active). Besides, the growth is 42.3% in test [13]; 42.2% in test [14]; 25.2% in test [15]; 25.8% in test [16]; 3.78% (active) in [17]; 28.2% in [18]. The growth in [19] is 5.6% (active); in test [20], 46.8%.

(Values after PubChem BioAssay (NCI).)
